From PubChem BioAssay
Hits are enriched below; roughly 0.45% of the tested compounds scored in any of these assays.
NCOA1 inh: SRC1 coactivator transcriptional activity inhibitors, primary screen, cell-based, luminescence. inhibition, % at 3.6 µM. 360,000 compounds, 0.12% hits. HEK293 GAL4-SRC1 luciferase reporter. Nuclear receptor coactivator 1 (Homo sapiens), Q15788. AID 588354, 2011;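 active means inhibition above the campaign mean plus 3 SD, with each screening campaign given its own cutoff, cut at about 60% in these data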
NCOA2 inhibitor: inhibition of GAL4-SRC2 driven luciferase reporter, primary screen, SRC2 inhibitor project, cell-based, luminescence | HEK293 GAL4-SRC2 luciferase reporter | inhibition, % at 9 µM | 370,000 compounds, 0.17% hits;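 active means inhibition above the mean inhibition of all tested compounds plus 3 SD, set per campaign, cut at about 52% in these data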
SRC3 inh: SRC3 coactivator transcriptional activity inhibitors, primary screen, cell-based, luminescence; Nuclear receptor coactivator 3 (Homo sapiens), Q9Y6Q9; HEK293 GAL4-SRC3 luciferase reporter; inhibition, % at 3.6 µM; 360,000 compounds, 0.17% hits; AID 588352, 2011;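 active means inhibition above a per-campaign cutoff, the mean of all compounds plus 3 SD, cut at about 60% in these data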;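 further: higher means less SRC3-driven luciferase light from the GAL4 reporter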
LGR2 inh: inhibitors of bursicon-induced LGR2 CRE-luciferase signal, primary screen, cell-based, HEK293, CRE-luciferase reporter, bursicon stimulation | Drosophila bursicon receptor LGR2 (rickets) | bursicon-stimulated, 4 h | inhibition, % at 9.99 µM | 380,000 compounds, 0.35% hits | AID 720647, 2013;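 active means drop in luminescence signal, shown as inhibition above about 50% in the replicate tests, limit read from the data, passing the limit was not always enough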;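 further: agonist challenge used bursicon conditioned medium at about half maximal strength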
LRH-1 inv ag: LRH-1 (NR5A2) inverse agonists, primary screen, cell-based, luminescence, HEK293T, StAR-luciferase reporter; Nuclear receptor subfamily 5 group A member 2 (Homo sapiens), O00482; LRH-1 transfected, 24 h; inhibition, % at 3.6 µM; 360,000 compounds, 0.13% hits;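 active means inhibition above the mean inhibition of all tested compounds plus 3 SD, cut at about 73% in these data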
Target sequence (O00482 whole entry, looked up): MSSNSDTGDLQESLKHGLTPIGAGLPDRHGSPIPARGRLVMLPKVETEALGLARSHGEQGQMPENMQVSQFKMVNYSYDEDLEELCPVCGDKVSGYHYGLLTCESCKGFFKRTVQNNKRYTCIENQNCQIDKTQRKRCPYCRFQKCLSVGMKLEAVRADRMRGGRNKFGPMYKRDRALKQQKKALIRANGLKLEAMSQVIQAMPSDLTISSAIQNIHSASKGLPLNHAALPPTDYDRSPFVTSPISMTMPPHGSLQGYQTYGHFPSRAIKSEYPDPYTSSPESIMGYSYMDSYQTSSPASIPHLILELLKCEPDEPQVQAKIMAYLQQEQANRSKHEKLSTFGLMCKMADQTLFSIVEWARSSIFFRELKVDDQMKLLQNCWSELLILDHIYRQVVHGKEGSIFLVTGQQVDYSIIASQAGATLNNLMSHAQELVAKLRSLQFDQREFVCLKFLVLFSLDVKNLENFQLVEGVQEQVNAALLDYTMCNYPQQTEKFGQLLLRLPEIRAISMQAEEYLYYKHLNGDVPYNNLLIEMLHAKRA
Each line names hits and unclear results; the compound was inactive in the other large screens; ! = not active in a repeat.

NC(=S)c1cn(C2OC(CO)C(O)C2O)c2ncnc(N)c12 (configuration not stated)	NCOA1 inh 88.5, NCOA2 inhibitor 71.2, SRC3 inh 88.3, LGR2 inh 101.8, LRH-1 inv ag 94.4
CCC1(OC(=O)CN)C(=O)OCc2c1cc1n(c2=O)Cc2cc3ccccc3nc2-1 (configuration not stated)	SRC3 inh 69.4, LGR2 inh 96.4, LRH-1 inv ag 86.7 (no result: NCOA2 inhibitor)
CC(O)C1C=CC=CC(=O)OC2CC3OC4C5OC5(C)CCC4(COC(=O)C4OC4(C)C(O)CO1)C2(C)C31CO1 (configuration not stated)	NCOA1 inh 95.4, NCOA2 inhibitor 74.3, SRC3 inh 94.0, LGR2 inh 101.2, LRH-1 inv ag 98.8
COc1ccc(C#Cc2ccc([C@H]3[C@H]4CN(C(=O)Cc5cccnc5)CCCCN4[C@H]3CO)cc2)cc1	none (no result: NCOA1 inh, NCOA2 inhibitor, SRC3 inh, LRH-1 inv ag)
COC(=O)C12OCC34C(CC5C(C)=C(O)C(=O)CC5(C)C3C(O)C1O)OC(=O)C(OC(=O)/C=C(\C)C(C)C)C24 (configuration not stated)	NCOA1 inh 96.3, NCOA2 inhibitor 73.9, SRC3 inh 94.0, LGR2 inh 101.1, LRH-1 inv ag 97.7
COC(=O)[C@@H]1[C@@H](CO)[C@@H]2Cn3c(ccc(C4=CCCC4)c3=O)[C@H]1N2Cc1ccccn1	none (no result: NCOA1 inh, NCOA2 inhibitor, SRC3 inh, LRH-1 inv ag)
COC(=O)[C@H]1[C@H](CO)[C@H]2Cn3c(ccc(-c4ccccc4F)c3=O)[C@@H]1N2CC1CCCC1	none (no result: NCOA1 inh, NCOA2 inhibitor, SRC3 inh, LRH-1 inv ag)
CCOc1ccc(-c2cc(C)[n+](CCO)c(-c3ccc(OCC)cc3)c2)cc1	none
C=C1C(=O)O[C@@H]2C[C@@H](C)[C@@H]3C=CC(=O)[C@@]3(C)[C@@H](O)[C@H]12	NCOA2 inhibitor 84.5, LGR2 inh 101.7, LRH-1 inv ag 87.1
O=Cc1cn(Cc2cccc([N+](=O)[O-])c2)c2ccccc12	LGR2 inh 87.4, LRH-1 inv ag 80.5
COC(=O)[C@H]1[C@H](CO)[C@H]2Cn3c(ccc(-c4ccccc4F)c3=O)[C@@H]1N2C(C)=O	none (no result: NCOA1 inh, NCOA2 inhibitor, SRC3 inh, LRH-1 inv ag)
CCOc1ccc(-c2cc(C)[n+](CCc3ccc(OC)c(OC)c3)c(-c3ccc(OCC)cc3)c2)cc1	SRC3 inh 63.0
Cc1ccc(/C=C2\C(=O)NC(=S)N(c3ccc(F)cc3)C2=O)s1	none
Nc1ncnc2c1ccn2[C@@H]1O[C@H](CO)[C@@H](O)[C@H]1O	NCOA1 inh 81.8, NCOA2 inhibitor 63.6, SRC3 inh 89.2, LGR2 inh 93.5, LRH-1 inv ag 102.6
COc1ccc(CC2NCC(O)C2OC(C)=O)cc1 (configuration not stated)	NCOA1 inh 95.2, NCOA2 inhibitor 67.8, SRC3 inh 94.8, LRH-1 inv ag 102.5 (no result: LGR2 inh)
CCCNC(=O)[C@H]1[C@H](CO)[C@H]2Cn3c(cccc3=O)[C@@H]1N2CCC	none (no result: NCOA1 inh, NCOA2 inhibitor, SRC3 inh, LRH-1 inv ag)
CC=Cc1ccc2n(c1=O)C[C@@H]1[C@@H](CO)[C@H](C(=O)OC)[C@H]2N1CC1CCOCC1 (mixture of isomers)	none (no result: NCOA1 inh, NCOA2 inhibitor, SRC3 inh, LRH-1 inv ag)
O=C(Cc1cccnc1)N1CCCCN2[C@H](C1)[C@@H](c1ccc(/C=C/c3ccccc3)cc1)[C@@H]2CO	none (no result: NCOA1 inh, NCOA2 inhibitor, SRC3 inh, LRH-1 inv ag)
Clc1ccc(C[n+]2c(-c3ccccc3)cc(-c3ccccc3)cc2-c2ccccc2)cc1	SRC3 inh 74.9, LRH-1 inv ag 83.1
C[C@H]1CCCC(=O)CCC/C=C/c2cc(O)cc(O)c2C(=O)O1	none
O=C(O)[C@@H]1[C@@H](CO)[C@@H]2Cn3c(ccc(-c4ccccc4)c3=O)[C@H]1N2CC1CCCCC1	none (no result: NCOA1 inh, NCOA2 inhibitor, SRC3 inh, LRH-1 inv ag)
CC[n+]1c(/C=C/C=C/c2ccc(N(C)C)cc2)sc2ccccc21	SRC3 inh 62.0
COC(=O)[C@H]1[C@H](CO)[C@H]2Cn3c(ccc(-c4ccccc4F)c3=O)[C@@H]1N2C(=O)C1CC1	none (no result: NCOA1 inh, NCOA2 inhibitor, SRC3 inh, LRH-1 inv ag)
C[C@@H]1C[C@@H]([C@H](O)CC2CC(=O)NC(=O)C2)C(=O)[C@@H](C)C1	NCOA1 inh 92.9, NCOA2 inhibitor 69.9, SRC3 inh 93.4, LGR2 inh 78.6, LRH-1 inv ag 103.3
CC(=O)c1c(C)n(C2CCCCC2)c2ccc(O)cc12	NCOA1 inh 73.2, SRC3 inh 69.4
COCC(=O)N1[C@@H]2c3ccc(C4=CCCC4)c(=O)n3C[C@H]1[C@H](CO)[C@H]2C(=O)OC	none (no result: NCOA1 inh, NCOA2 inhibitor, SRC3 inh, LRH-1 inv ag)
COC(=O)[C@H]1[C@H](CO)[C@H]2Cn3c(ccc(C4=CCCC4)c3=O)[C@@H]1N2CC1CCCCC1	none (no result: NCOA1 inh, NCOA2 inhibitor, SRC3 inh, LRH-1 inv ag)
CC(=O)OC1C(=O)OCC23CCC4(C)OC4C2OC2CC(OC(=O)C=CC=CC(=O)OCCC1C)C3(C)C21CO1 (configuration not stated)	NCOA1 inh 95.6, NCOA2 inhibitor 71.8, SRC3 inh 92.5, LGR2 inh 104.6, LRH-1 inv ag 98.1
CC(=O)OC1(C)CC(C)C(=O)C(C(O)CC2CC(=O)NC(=O)C2)C1 (configuration not stated)	NCOA1 inh 95.9, NCOA2 inhibitor 65.2, SRC3 inh 95.4, LRH-1 inv ag 103.2 (no result: LGR2 inh)
Cc1ccc(/C=C2\C(=O)NC(=S)N(c3ccccc3F)C2=O)s1	LGR2 inh 87.6
CCN1/C(=C\C=C\C2=[N+](CC)c3ccccc3C2(C)C)C(C)(C)c2ccccc21	NCOA1 inh 75.2, SRC3 inh 80.9, LRH-1 inv ag 90.6 (no result: NCOA2 inhibitor, LGR2 inh)
CC=Cc1ccc2n(c1=O)C[C@H]1[C@H](CO)[C@@H](C(=O)OC)[C@@H]2N1CC1CC1 (mixture of isomers)	none (no result: NCOA1 inh, NCOA2 inhibitor, SRC3 inh, LRH-1 inv ag)
COC1=C(C)C(=O)C2=C(C1=O)C(CO)N1C(C#N)C3CC4C(C1C2N1CCOC41)N3C (configuration not stated)	NCOA1 inh 75.5, NCOA2 inhibitor 56.1, SRC3 inh 83.0
CC(=O)OC1C(O)C(C)OC(OC2C(OC(=O)C3CCC4C(C3)OC3(CC(OC(=O)/C=C/c5ccccc5)C(C)CO3)C43CO3)OC(C)C(O)C2OC(C)=O)C1O (configuration not stated)	NCOA1 inh 95.5, NCOA2 inhibitor 72.2, SRC3 inh 94.9, LGR2 inh 99.2, LRH-1 inv ag 98.7
C/C=C/c1ccc(C2[C@@H]3CN(C(=O)C4CCC4)C[C@H]2N3)cc1 (some centres not stated)	none (no result: NCOA1 inh, NCOA2 inhibitor, SRC3 inh, LRH-1 inv ag)
C[C@H]1CCC/C=C/[C@@H]2C[C@H](O)C[C@H]2[C@H](O)/C=C/C(=O)O1	SRC3 inh 68.1!, LRH-1 inv ag 89.7
COc1ccc(C#Cc2ccc([C@H]3[C@H](CO)N4CCCCN(C(=O)Cc5cccnc5)C[C@@H]34)cc2)cc1	none (no result: NCOA1 inh, NCOA2 inhibitor, SRC3 inh, LRH-1 inv ag)
COc1ccc(OC(=O)N(C)C[C@@H]2OCc3ccccc3-c3c(n(C)c4ccccc34)C(=O)N([C@@H](C)CO)C[C@H]2C)cc1	none (no result: NCOA1 inh, NCOA2 inhibitor, SRC3 inh, LRH-1 inv ag)
